Measured values from PubChem BioAssay (Tox21).
Unmarked numbers belong to inactive results. Inconclusive results are not listed. A call without a number means that no potency is given here. Active and inactive are the calls of the source. Unless noted, the call rests on the fitted dose curve; in most records, active means well fitted curve in the direction sought with a large enough effect in the repeat runs; inconclusive means weak or mixed curves; inactive means no such curve, though single readings can be large; an effect the other way counts as inactive or inconclusive.

Columns and labels:
[1] = qHTS assay to identify small molecule agonists of the TGF-beta/Smad signaling pathway - cell viability counter screen (AID 1346829); further: top concentration of the series differs between compounds; nearly all actives have a fitted effect of over 45% in size
Outline: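 Same-well cytotoxicity: CellTiter-Glo added after the 2 hr room-temperature beta-lactamase substrate step, luminescence measured 30 min later; cells had 5 hr of compound at 37 C.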

[2] = qHTS assay to identify small molecule agonists of the TGF-beta/Smad signaling pathway (AID 1346859; active means well fitted activation curve with a large enough effect in the signal ratio in the repeat runs, not every such curve was filed as active; the % refers to the signal ratio; further: series mostly up to about 77 µM)
Outline: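 Reporter line: HEK 293T with stably integrated SBE-controlled beta-lactamase. Compound exposure lasts 5 hr at 37 C and 5% CO2; substrate loading follows for 2 hr at room temperature, with emission read at 460 and 530 nm.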

[3] = biological target: Thyrotropin-releasing hormone receptor (Homo sapiens) (UniProt P34981); experiment: qHTS assay to identify small molecule antagonists of the thyrotropin-releasing hormone receptor (TRHR) signaling pathway (AID 1346877; active means well fitted inhibition curve with a large enough effect in the repeat runs, not every such curve was filed as active; further: series mostly up to about 51 µM)
Chain of Thyrotropin-releasing hormone receptor (Homo sapiens) (P34981 whole entry, looked up): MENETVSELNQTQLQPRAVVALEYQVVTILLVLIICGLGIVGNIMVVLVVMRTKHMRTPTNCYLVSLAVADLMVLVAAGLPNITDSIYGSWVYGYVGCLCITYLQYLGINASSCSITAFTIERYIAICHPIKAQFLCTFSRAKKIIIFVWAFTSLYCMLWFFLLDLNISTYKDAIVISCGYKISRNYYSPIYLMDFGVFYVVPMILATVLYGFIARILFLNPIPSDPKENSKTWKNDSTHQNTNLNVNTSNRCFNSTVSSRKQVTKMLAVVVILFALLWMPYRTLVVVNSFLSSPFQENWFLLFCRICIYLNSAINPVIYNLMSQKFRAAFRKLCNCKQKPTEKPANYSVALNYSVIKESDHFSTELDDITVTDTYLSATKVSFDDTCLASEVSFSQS
Outline: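 Antagonism is measured as suppression of the calcium response to 1 nM TRH in TRHR-HEK293 cells that have been dye-loaded for 2 h at 37 °C after overnight plating. Each compound is tested at 15 concentrations in triplicate.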

[4] = biological target: Thyrotropin-releasing hormone receptor (Homo sapiens) (UniProt P34981); experiment: qHTS assay to identify small molecule agonists of the thyrotropin-releasing hormone receptor (TRHR) signaling pathway (AID 1346891; calls by dose curve;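 further: HEK293 cells expressing TRHR with calcium dye readout; series mostly up to about 58 µM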)
Outline: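 Cells: TRHR-Hek293, seeded and incubated 18 h. Dye loading: 2 h at 37 °C. Compound added from DMSO stock by pin tool. Read-out: kinetic calcium fluorescence over 3 min.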

[5] = Human pregnane X receptor (PXR) small molecule agonists, qHTS cell viability counter screen (AID 1346977); further: nearly all actives have a fitted effect of over 50% in size
Outline: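 Cytotoxicity counter screen run in the same wells as the PXR luciferase assay, using PXR-Luc HepG2 cells in charcoal-stripped serum medium. Viability: CellTiter-Fluor fluorescence after 24hr compound treatment.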

[6] = Caspase-3/7 induction in HepG2 cells by small molecules, qHTS assay (AID 1346978); further: nearly all actives have a fitted effect of over 15% in size
Outline: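 Caspase-3/7 induction was measured by Caspase-Glo 3/7 luminescence (30 min, room temperature) after a 17 hr compound exposure of wild-type HepG2 cells seeded at 2,000 per well and pre-incubated 5 hr.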

[7] = Caspase-3/7 induction in CHO-K1 cells by small molecules, qHTS cell viability counter screen (AID 1346979); further: nearly all actives have a fitted effect of over 35% in size
Outline: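 Cytotoxicity counter screen run in parallel with the caspase-3/7 assay: CHO-K1 cells, 16hr compound treatment at 37C, then CellTiter-Fluor for 1hr before fluorescence reading.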

[8] = Caspase-3/7 induction in CHO-K1 cells by small molecules, qHTS assay (AID 1346980); further: nearly all actives have a fitted effect of over 15% in size
Outline: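 Luminescent Caspase-Glo 3/7 read (30min, room temperature) quantified apoptosis induction. Cells were wild-type CHO-K1, treated with compound for 17hr at 37 C and 5% CO2.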

[9] = Caspase-3/7 induction in HepG2 cells by small molecules, qHTS cell viability counter screen (AID 1346981); further: series mostly up to about 92 µM; nearly all actives have a fitted effect of over 30% in size
Outline: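 Cell viability is measured as a cytotoxicity counter screen alongside the Caspase-Glo 3/7 readout in identical wells. Wild-type HepG2 cells are treated with test compounds for 16 hr at 37 C before CellTiter-Fluor addition and a 1-hr incubation.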

[10] = biological target: Nuclear receptor subfamily 1 group I member 2 (Homo sapiens) (UniProt O75469); experiment: Human pregnane X receptor (PXR) small molecule agonists, qHTS assay (AID 1346982); further: nearly all actives have a fitted effect of over 35% in size; further: potency means the concentration at half of the fitted maximal effect
Chain of Nuclear receptor subfamily 1 group I member 2 (Homo sapiens) (O75469 whole entry, looked up): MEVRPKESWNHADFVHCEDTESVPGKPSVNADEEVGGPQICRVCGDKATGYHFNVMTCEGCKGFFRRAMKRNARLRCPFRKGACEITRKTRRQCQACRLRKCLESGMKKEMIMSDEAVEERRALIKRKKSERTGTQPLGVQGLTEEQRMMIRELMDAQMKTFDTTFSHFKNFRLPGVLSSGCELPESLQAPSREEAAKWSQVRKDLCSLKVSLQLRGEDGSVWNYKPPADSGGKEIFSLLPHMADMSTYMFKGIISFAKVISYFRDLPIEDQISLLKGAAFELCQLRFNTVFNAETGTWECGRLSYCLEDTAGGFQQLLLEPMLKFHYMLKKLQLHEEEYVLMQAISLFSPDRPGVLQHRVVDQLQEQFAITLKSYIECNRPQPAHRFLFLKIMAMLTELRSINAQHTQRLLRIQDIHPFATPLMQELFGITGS
Outline: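 Cells: HepG2 stably carrying PXR-Luc. Medium held 5% charcoal-stripped FBS. Compounds in DMSO added after 5 hr plating, incubated 24 hr, then luminescence quantified with ONE-Glo.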

[11] = biological target: Cytochrome P450 2D6 (Homo sapiens) (UniProt P10635); experiment: Cytochrome P450 Family 2 Subfamily D Member 6 (CYP2D6) small molecule antagonists: luciferase reporter qHTS assay (AID 1671196); further: series mostly up to about 120 µM; nearly all actives have a fitted effect of over 50% in size
Chain of Cytochrome P450 2D6 (Homo sapiens) (P10635 whole entry, looked up): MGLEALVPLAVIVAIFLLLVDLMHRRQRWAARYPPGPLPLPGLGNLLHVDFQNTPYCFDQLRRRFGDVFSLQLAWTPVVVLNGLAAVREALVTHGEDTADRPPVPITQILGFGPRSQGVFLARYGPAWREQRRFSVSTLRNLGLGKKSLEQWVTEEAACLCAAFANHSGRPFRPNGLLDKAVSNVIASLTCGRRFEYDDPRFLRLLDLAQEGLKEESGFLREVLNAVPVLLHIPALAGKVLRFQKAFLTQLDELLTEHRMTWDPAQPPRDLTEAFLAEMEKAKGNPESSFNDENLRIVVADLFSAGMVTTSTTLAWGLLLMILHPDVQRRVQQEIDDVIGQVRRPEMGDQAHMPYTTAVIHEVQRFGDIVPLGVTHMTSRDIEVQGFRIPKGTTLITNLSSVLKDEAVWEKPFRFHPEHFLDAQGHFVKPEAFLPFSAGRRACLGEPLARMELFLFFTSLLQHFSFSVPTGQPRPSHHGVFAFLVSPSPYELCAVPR
Outline: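 Enzyme and proluciferin substrate were first combined with test chemical for 10 min at room temperature. Adding NADPH regeneration solution started a 1 h reaction, stopped with luciferin detection reagent and read by luminescence 20 min later.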

[12] = biological target: Cytochrome P450 2C19 (Homo sapiens) (UniProt P33261); experiment: Cytochrome P450 Family 2 Subfamily C Member 19 (CYP2C19) small molecule antagonists: luciferase reporter qHTS assay (AID 1671197); further: series mostly up to about 120 µM; nearly all actives have a fitted effect of over 65% in size
Chain of Cytochrome P450 2C19 (Homo sapiens) (P33261 whole entry, looked up): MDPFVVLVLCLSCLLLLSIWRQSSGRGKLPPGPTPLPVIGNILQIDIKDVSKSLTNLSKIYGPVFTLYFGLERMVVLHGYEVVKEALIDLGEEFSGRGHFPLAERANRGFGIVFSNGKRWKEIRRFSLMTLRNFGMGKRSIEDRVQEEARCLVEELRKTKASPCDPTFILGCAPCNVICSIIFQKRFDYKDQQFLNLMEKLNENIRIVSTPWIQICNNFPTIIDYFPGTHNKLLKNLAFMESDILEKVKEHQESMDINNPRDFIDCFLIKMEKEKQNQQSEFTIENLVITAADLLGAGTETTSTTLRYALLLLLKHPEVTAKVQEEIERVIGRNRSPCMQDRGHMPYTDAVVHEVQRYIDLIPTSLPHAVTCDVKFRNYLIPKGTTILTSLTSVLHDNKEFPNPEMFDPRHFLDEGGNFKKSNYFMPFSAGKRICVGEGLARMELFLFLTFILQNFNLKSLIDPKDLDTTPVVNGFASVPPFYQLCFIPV
Outline: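 Quantitative high-throughput screen of the Tox21 library using CYP2C19 with proluciferin substrate. Reaction: NADPH regeneration, 37C, 1 h, after 10 min compound preincubation at room temperature. Readout: luminescence.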

[13] = biological target: Cytochrome P450 2C9 (Homo sapiens) (UniProt P11712); experiment: Cytochrome P450 Family 2 Subfamily C Member 9 (CYP2C9) small molecule antagonists: luciferase reporter qHTS assay (AID 1671198); further: nearly all actives have a fitted effect of over 50% in size; further: potency means the concentration at half of the fitted maximal effect
Chain of Cytochrome P450 2C9 (Homo sapiens) (P11712 whole entry, looked up): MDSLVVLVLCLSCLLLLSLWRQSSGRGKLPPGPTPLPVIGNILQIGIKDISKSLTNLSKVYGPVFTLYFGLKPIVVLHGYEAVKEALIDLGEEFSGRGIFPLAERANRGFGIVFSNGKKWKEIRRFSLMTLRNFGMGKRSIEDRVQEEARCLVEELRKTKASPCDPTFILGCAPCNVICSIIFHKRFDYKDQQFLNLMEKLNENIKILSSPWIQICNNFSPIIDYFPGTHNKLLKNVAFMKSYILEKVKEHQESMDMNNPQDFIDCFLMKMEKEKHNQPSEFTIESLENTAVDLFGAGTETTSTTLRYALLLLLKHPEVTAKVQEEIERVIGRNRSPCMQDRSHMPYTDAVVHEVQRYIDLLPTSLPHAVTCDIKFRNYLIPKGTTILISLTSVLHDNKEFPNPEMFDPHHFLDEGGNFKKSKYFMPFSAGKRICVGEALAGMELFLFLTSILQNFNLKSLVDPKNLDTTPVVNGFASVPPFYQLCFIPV
Outline: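 Enzyme-substrate mix preincubated with compound 10 min at room temperature; reaction started with NADPH regeneration solution, 1 h 37C. Luminescent luciferin product read after 20 min detection reagent.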

[14] = biological target: Cytochrome P450 1A2 (Homo sapiens) (UniProt P05177); experiment: Cytochrome P450 Family 1 Subfamily A Member 2 (CYP1A2) small molecule antagonists: luciferase reporter qHTS assay (AID 1671199); further: nearly all actives have a fitted effect of over 50% in size; further: potency means the concentration at half of the fitted maximal effect
Chain of Cytochrome P450 1A2 (Homo sapiens) (P05177 whole entry, looked up): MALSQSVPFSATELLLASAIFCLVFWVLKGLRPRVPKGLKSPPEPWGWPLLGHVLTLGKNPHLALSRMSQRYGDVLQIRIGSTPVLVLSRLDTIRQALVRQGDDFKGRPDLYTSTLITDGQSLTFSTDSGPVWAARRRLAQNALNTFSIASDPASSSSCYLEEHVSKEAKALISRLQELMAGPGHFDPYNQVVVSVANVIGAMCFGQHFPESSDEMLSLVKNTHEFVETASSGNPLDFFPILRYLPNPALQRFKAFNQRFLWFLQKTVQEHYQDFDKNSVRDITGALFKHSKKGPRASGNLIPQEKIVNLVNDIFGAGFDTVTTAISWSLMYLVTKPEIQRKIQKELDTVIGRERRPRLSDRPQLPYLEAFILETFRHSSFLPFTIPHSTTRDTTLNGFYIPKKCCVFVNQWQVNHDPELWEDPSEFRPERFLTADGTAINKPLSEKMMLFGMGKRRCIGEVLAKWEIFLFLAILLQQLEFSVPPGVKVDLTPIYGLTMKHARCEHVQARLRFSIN
Outline: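 Compounds were incubated with CYP1A2 and a luminogenic proluciferin substrate for 10 min at room temperature before the reaction was started with NADPH regeneration solution. After 1 h, detection reagent was added and light output, proportional to CYP activity, was recorded.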

[15] = biological target: Voltage-gated inwardly rectifying potassium channel KCNH2 (Homo sapiens) (UniProt Q12809); experiment: Human Ether-a-go-go-Related Gene (hERG) channel small molecule antagonists: fluorescence cell-based qHTS assay (AID 1671200)
Chain of Voltage-gated inwardly rectifying potassium channel KCNH2 (Homo sapiens) (Q12809 whole entry, looked up): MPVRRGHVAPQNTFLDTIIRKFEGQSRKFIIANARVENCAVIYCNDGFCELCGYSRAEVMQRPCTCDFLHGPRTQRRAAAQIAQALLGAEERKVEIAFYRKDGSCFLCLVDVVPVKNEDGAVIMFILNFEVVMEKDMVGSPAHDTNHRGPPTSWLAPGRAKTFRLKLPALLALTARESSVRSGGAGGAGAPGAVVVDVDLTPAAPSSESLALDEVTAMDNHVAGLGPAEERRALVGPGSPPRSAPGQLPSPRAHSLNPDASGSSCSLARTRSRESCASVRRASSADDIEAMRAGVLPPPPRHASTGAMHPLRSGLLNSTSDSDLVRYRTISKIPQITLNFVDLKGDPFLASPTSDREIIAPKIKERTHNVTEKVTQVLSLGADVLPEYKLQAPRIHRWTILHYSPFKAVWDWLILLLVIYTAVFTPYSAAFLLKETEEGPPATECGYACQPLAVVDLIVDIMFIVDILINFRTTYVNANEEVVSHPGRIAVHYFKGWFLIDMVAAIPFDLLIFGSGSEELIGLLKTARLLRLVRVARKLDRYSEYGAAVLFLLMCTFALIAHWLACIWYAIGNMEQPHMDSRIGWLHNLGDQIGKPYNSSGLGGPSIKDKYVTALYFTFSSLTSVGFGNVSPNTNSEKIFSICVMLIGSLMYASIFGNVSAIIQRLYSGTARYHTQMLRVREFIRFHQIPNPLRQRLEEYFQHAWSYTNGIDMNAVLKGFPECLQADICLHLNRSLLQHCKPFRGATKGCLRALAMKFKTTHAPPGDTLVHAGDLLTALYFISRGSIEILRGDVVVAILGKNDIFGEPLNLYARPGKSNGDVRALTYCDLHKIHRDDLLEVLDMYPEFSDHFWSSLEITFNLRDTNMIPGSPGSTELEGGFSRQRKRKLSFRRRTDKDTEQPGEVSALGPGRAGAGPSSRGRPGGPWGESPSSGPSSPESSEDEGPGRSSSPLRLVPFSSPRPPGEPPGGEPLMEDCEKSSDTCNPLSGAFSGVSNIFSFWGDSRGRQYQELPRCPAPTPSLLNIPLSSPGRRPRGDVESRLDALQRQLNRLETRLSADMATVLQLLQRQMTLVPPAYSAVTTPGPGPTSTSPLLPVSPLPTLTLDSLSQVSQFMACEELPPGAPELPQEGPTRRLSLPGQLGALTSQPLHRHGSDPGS
Outline: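 Fluorescence at 540 nm emission (480 nm excitation) was recorded kinetically for 2 min at 1-second intervals once the thallium-containing stimulus reached cells previously loaded with FluxOR II dye.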

[16] = biological target: Nuclear receptor subfamily 1 group I member 2 (Rattus norvegicus) (UniProt Q9R1A7); experiment: Rat pregnane X receptor (rPXR) activation by small molecules, qHTS assay (AID 1346983); settings: rPXR luciferase reporter cells, One-Glo luminescence, 24 h; max activation: stronger effect = higher value; further: nearly all actives have a fitted effect of over 20% in size
Chain of Nuclear receptor subfamily 1 group I member 2 (Rattus norvegicus) (Q9R1A7 whole entry, looked up): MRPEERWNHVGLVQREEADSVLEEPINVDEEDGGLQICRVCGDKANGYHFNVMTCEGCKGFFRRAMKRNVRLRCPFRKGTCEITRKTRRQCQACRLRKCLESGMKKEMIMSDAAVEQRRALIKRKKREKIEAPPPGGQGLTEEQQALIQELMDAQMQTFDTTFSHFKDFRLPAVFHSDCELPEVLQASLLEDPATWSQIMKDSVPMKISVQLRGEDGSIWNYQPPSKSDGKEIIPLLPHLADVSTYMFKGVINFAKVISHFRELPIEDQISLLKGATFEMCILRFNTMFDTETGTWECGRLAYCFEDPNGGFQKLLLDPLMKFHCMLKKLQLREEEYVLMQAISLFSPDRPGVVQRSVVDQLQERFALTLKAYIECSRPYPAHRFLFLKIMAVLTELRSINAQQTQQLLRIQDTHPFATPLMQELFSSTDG
Outline: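 Luminescent readout (One-Glo luciferase, 30 min room temperature) followed 24 hr compound treatment at 37 C of rPXR cells plated 2,000 per well and preincubated 5hr; qHTS format with compounds delivered in DMSO.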

[17] = biological target: Nuclear receptor subfamily 1 group I member 2 (Homo sapiens) (UniProt O75469); experiment: CYP3A4 induction through human pregnane X receptor (PXR) by small molecules, qHTS assay (AID 1346984); further: nearly all actives have a fitted effect of over 40% in size
Outline: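 Quantitative HTS in DPX-2 cells, i.e. HepG2 transfected with PXR response element and CYP3A4-promoter luciferase. Compounds in DMSO incubated 24hr at 37C; then P450-Glo CYP3A4 substrate, 3uM final, 3hr; One-Glo luminescence.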

[18] = biological target: Nuclear receptor subfamily 1 group I member 2 (Homo sapiens) (UniProt O75469); experiment: Human pregnane X receptor (PXR) activation by small molecules, qHTS assay (AID 1346985); further: nearly all actives have a fitted effect of over 40% in size
Outline: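 DPX-2 cells (HepG2 co-transfected with a PXR response element and a CYP3A4-promoter luciferase construct) were seeded at 2,000 per well, rested 5 hr at 37C, then exposed to DMSO-dissolved compounds for 24 hr. Activation was read as luciferase luminescence.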

[19] = biological target: Cytochrome P450 3A4 (Homo sapiens) (UniProt P08684); experiment: Cytochrome P450 Family 3 Subfamily A Member 4 (CYP3A4) small molecule antagonists: luciferase reporter qHTS assay (AID 1671201)
Chain of Cytochrome P450 3A4 (Homo sapiens) (P08684 whole entry, looked up): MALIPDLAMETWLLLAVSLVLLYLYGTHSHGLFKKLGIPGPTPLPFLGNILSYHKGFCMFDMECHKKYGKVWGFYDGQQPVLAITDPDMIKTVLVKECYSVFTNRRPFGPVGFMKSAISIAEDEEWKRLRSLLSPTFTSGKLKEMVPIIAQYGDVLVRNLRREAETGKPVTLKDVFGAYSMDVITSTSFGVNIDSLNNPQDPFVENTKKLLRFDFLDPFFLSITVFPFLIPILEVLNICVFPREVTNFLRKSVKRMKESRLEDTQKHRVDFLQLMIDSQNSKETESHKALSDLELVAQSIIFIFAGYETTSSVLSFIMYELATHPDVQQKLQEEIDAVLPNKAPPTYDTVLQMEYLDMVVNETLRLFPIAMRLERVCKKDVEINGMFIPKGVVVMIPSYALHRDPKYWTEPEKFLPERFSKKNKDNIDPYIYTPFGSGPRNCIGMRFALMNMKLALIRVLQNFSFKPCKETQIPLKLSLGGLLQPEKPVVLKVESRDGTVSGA
Outline: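 qHTS, 1536-well. CYP3A4 + proluciferin substrate, cpd 10 min RT → NADPH regen 1 h RT → detection reagent 20 min → luminescence (RLU). Ketoconazole positive control.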

| Compound | outcome [1] | outcome [2] | outcome [3] | Potency [4] | outcome [5] | outcome [6] | Potency [7] | outcome [8] | outcome [9] | Potency [10] | Potency [11] | Potency [12] | Potency [13] | Potency [14] | Potency [15] | max activation [16] | outcome [17] | outcome [18] | Potency [19] |
| --- | --- | --- | --- | --- | --- | --- | --- | --- | --- | --- | --- | --- | --- | --- | --- | --- | --- | --- | --- |
| CC(=O)SCC(CC(=O)c1ccc(C)cc1)C(=O)O (centres undefined) | inactive | inactive | inactive | inactive | inactive | inactive | inactive | inactive | inactive | inactive | inactive | inactive | 15.5 µM (active) | inactive | inactive | – | – | – | – |
| O=C(OOC(=O)c1ccccc1)c1ccccc1 | inactive | inactive | inactive | inactive | inactive | inactive | inactive | inactive | inactive | inactive | inactive | – | inactive | – | inactive | -2.52% | inactive | inactive | inactive |
| CCCCCCCC(=O)N(C)C | inactive | inactive | inactive | inactive | inactive | inactive | inactive | inactive | inactive | – | – | inactive | inactive | inactive | inactive | – | – | – | inactive |
| CC[N+](C)(CC)CC | inactive | inactive | inactive | inactive | inactive | inactive | inactive | inactive | inactive | inactive | inactive | inactive | inactive | inactive | inactive | – | – | – | inactive |
| C/C(=N\O)c1ccc(OCC(=O)N2CCCCC2)cc1 | inactive | inactive | inactive | inactive | inactive | inactive | inactive | inactive | inactive | 10.6 µM (active) | – | – | – | – | inactive | – | – | – | inactive |
| COc1cc(OC)cc(OC)c1 | inactive | inactive | inactive | inactive | inactive | inactive | inactive | inactive | inactive | inactive | inactive | inactive | inactive | 17.4 µM (active) | inactive | -1.98% | inactive | inactive | inactive |
| COc1cc(S(N)(=O)=O)cc(C(=O)O)c1OC | inactive | inactive | inactive | inactive | inactive | inactive | inactive | inactive | inactive | inactive | inactive | inactive | inactive | inactive | inactive | – | – | – | inactive |
